The source of these data is ChEMBL document CHEMBL3988442, “University of Dundee, Small-Polar-MMV Screening Library” (2021).

For some of these results: Entries with a potency or affinity are not part of this list.

Common to all, as to parameters: scale not given: direction of the effect not stated beside the values
For experiment [1], the target named is Protein translocase subunit SecA (Escherichia coli (strain K12)) (UniProt P10408). Nature of the experiment: Assay to Identify E. coli SecA ATPase Inhibitors. The format is functional. Particulars: 30 µM.
Experiment [2] addresses T1, Ubiquitin-activating enzyme e1, putative (Leishmania donovani (strain BPK282A1)) (UniProt E9BSI1).
T1 sequence (whole entry): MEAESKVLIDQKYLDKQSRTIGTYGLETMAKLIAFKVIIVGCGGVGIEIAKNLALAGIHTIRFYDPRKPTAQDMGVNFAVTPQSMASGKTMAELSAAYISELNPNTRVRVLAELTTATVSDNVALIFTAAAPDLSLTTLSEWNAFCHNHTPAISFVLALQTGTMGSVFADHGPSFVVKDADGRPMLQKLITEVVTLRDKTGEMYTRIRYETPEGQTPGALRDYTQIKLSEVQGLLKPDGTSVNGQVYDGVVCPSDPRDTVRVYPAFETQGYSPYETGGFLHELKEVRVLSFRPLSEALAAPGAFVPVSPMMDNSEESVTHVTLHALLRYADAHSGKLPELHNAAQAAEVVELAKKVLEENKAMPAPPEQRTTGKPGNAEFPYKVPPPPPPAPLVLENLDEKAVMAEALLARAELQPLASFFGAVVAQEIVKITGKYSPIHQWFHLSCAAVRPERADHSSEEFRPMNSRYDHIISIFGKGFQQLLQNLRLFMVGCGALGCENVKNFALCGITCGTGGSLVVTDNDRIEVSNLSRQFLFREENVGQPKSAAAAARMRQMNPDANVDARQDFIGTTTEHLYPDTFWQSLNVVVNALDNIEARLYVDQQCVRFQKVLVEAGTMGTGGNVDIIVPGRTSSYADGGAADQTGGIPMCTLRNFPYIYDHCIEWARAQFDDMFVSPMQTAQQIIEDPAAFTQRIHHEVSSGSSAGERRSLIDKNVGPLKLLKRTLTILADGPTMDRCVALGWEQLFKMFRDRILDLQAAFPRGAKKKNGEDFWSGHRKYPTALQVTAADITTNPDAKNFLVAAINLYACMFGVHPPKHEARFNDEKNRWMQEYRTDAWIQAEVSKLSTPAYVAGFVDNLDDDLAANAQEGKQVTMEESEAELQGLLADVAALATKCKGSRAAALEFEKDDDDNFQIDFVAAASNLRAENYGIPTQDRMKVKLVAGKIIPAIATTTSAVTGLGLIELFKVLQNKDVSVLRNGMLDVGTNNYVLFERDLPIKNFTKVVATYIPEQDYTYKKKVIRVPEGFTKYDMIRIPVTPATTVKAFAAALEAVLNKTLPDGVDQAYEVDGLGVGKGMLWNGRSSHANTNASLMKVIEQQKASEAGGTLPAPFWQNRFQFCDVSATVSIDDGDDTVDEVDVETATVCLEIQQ
Nature of the experiment: Leishmania donovani Ubiquitin Activating Enzyme (LdE1). The settings on record: 30 µM. The format is functional.

The target in experiment [3] is AMP-activated protein kinase, AMPK (Homo sapiens) (UniProt P54646+O43741+P54619+Q9UGJ0+Q9Y478+Q13131+Q9UGI9). The experiment can be described thus: AMP-dependent Kinase enzyme assay. An in vitro enzyme assay that detects ADP turnover that is directly proportional to AMPK activity. This uses naive AMPK that is activated during the assay with MK-8722. The format is functional. The settings on record: 30 µM.

Experiment [4] deals with Sialic acid-binding Ig-like lectin 9 (Homo sapiens) (UniProt Q9Y336). The experiment can be described thus: Hs-Siglec9 ALPHAscreen SOP 20170721. The settings on record: 10 µM.
Experiment [5] concerns Trypanosoma cruzi. The experiment can be described thus: Trypanosoma cruzi phosphomannomutase and mannose-1-phosphate guanylyltransferase assay. The settings on record: 10 µM. The format is functional.
The target of experiment [6] is T2, Arginase-2, mitochondrial (Homo sapiens) (UniProt P78540).
T2 sequence (whole entry): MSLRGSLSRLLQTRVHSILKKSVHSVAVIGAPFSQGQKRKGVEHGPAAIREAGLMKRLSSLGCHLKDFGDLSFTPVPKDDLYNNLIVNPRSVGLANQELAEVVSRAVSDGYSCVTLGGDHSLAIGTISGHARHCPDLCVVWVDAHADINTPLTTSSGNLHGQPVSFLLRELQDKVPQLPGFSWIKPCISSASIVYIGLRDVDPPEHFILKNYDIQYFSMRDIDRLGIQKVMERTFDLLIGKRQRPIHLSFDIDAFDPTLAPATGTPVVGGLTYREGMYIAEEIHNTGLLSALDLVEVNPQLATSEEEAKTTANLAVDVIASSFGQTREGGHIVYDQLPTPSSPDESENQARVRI
The experiment can be described thus: in vitro enzyme assay to detect the production of urea directly proportional to the activity of Arginase II. Further: in the data most compounds retested in dose-response had high values. Particulars: 33.3 µM. The format is functional.

Experiment [7] addresses T3, Proteasome subunit beta (Trypanosoma cruzi) (UniProt O96673).
T3 sequence (whole entry): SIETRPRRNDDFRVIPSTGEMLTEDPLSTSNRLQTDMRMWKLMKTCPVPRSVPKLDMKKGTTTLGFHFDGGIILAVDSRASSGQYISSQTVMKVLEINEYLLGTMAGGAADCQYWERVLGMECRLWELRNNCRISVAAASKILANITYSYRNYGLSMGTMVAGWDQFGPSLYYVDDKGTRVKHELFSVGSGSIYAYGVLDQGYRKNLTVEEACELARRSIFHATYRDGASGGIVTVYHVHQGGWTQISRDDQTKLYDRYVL
The experiment can be described thus: Trypanosoma cruzi proteasome chymotrypsin-like activity (TcProtChymo) assay. Further: in the data most compounds retested in dose-response had high values. Particulars: 9.37 µM. The format is functional.

The species named for experiment [8] is Homo sapiens. The experiment can be described thus: To identify inhibition of the IFN signalling (Jak-Stat) pathway via expression of an eGFP reporter gene under the control of an IFN-stimulated response element (ISRE) containing MxA promoter. The format is functional. The settings on record: 30 µM. (In general: In a reporter assay the amount or activity of a reporter protein is the signal.)

In experiment [9] the target is T4, Tyrosyl-tRNA synthetase, putative (Trypanosoma cruzi (strain CL Brener)) (UniProt Q4DSP6).
T4 sequence (whole entry): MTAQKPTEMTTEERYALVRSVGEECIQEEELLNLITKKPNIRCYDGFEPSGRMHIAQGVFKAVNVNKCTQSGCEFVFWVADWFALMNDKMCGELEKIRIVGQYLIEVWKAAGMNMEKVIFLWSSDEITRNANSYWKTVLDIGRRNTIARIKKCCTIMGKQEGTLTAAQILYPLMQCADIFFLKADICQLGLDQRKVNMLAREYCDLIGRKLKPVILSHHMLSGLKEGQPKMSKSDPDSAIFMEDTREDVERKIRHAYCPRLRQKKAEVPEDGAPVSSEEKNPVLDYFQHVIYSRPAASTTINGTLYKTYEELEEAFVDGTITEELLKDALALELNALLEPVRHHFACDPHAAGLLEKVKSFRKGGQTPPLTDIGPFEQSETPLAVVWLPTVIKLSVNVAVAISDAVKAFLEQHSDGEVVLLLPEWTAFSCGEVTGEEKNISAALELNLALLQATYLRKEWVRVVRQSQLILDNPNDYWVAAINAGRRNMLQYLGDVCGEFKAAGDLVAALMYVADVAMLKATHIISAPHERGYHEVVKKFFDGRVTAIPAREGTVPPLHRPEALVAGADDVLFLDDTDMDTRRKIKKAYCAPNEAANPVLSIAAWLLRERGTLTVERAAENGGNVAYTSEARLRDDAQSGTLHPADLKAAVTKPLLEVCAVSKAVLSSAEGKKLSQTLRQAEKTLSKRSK
The experiment can be described thus: Trypanosoma cruzi tyrosyl tRNA synthetase (TcYRS) _High Tyrosine SOP. Further: in the data most compounds retested in dose-response had high values. The format is functional. Particulars: 30 µM.

In experiment [10] the target is T4, Tyrosyl-tRNA synthetase, putative (Trypanosoma cruzi (strain CL Brener)). Nature of the experiment: Trypanosoma cruzi tyrosyl tRNA synthetase (TcYRS) SOP. The format is functional. Particulars: 30 µM.
For experiment [11], the target named is Chromo domain-containing protein 1 (Saccharomyces cerevisiae (strain ATCC 204508 / S288c) (Baker's yeast)) (UniProt P32657). Nature of the experiment: ScCHD-1 Enzyme Inhibition Assay. Further: in the data most compounds retested in dose-response had high values. The format is functional. Particulars: 30 µM.
Sequence of Chromo domain-containing protein 1 (Saccharomyces cerevisiae (strain ATCC 204508 / S288c) (Baker's yeast)) (P32657 whole entry, the tested form may be a part): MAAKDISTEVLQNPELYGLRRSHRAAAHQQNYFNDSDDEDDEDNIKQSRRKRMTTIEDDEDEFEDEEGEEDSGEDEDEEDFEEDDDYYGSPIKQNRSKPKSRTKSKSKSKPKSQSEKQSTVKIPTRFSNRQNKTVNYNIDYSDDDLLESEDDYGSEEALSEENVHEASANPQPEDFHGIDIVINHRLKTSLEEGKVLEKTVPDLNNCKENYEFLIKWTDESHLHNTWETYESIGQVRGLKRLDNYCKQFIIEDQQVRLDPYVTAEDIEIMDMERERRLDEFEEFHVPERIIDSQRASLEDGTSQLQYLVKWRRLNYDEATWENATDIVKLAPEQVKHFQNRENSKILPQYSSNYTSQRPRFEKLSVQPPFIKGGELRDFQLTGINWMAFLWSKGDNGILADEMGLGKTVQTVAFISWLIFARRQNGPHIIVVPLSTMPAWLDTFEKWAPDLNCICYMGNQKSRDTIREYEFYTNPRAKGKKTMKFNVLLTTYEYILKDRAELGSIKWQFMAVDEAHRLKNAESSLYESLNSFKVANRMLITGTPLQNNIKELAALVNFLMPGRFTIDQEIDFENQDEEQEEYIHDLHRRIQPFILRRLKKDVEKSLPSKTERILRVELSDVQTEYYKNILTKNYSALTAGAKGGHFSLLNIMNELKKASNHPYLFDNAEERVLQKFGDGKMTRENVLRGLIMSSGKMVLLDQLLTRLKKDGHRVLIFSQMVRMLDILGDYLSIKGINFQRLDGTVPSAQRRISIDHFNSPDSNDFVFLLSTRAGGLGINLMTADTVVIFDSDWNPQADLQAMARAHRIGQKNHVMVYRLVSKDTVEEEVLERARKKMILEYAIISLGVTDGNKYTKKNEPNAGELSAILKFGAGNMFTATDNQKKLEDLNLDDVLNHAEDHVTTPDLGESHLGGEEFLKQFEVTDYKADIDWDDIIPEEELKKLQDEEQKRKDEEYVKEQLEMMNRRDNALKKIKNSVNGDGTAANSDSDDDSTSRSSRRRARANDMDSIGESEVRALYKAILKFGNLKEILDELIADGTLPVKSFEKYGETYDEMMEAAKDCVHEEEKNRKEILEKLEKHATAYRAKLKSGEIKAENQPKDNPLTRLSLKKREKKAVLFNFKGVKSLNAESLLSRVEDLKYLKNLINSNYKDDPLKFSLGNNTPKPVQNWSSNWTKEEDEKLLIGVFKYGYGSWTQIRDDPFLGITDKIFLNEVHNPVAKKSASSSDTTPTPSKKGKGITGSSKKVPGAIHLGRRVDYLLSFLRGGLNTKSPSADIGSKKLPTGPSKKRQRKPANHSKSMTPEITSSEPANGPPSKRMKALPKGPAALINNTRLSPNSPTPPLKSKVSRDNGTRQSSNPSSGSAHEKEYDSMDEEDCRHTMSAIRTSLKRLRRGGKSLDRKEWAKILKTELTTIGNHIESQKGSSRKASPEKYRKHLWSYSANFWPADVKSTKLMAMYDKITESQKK

Sequence of Protein translocase subunit SecA (Escherichia coli (strain K12)) (P10408 whole entry): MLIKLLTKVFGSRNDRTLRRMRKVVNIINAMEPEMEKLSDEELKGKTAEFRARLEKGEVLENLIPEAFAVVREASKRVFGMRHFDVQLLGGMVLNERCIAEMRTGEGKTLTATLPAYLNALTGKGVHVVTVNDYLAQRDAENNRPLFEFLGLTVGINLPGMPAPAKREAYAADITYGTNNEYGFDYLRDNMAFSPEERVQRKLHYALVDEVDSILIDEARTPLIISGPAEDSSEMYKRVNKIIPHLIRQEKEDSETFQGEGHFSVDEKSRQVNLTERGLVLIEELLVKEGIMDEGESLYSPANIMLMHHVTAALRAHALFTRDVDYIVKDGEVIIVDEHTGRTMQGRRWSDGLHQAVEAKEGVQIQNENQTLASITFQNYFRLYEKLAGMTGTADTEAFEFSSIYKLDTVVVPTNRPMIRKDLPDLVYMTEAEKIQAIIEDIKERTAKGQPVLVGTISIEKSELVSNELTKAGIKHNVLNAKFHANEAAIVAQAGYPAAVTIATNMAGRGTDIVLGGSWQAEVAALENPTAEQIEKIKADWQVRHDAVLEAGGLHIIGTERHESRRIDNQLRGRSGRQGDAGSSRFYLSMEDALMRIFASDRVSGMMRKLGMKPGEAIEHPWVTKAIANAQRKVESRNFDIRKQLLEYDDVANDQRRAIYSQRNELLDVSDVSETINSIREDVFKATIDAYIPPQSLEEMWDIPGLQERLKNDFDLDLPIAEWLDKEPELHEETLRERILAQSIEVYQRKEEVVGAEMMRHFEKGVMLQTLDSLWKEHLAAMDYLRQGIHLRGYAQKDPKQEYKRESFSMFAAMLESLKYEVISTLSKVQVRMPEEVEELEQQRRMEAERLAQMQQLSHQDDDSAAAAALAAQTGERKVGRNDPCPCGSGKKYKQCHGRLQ
Sequence of Sialic acid-binding Ig-like lectin 9 (Homo sapiens) (Q9Y336 whole entry): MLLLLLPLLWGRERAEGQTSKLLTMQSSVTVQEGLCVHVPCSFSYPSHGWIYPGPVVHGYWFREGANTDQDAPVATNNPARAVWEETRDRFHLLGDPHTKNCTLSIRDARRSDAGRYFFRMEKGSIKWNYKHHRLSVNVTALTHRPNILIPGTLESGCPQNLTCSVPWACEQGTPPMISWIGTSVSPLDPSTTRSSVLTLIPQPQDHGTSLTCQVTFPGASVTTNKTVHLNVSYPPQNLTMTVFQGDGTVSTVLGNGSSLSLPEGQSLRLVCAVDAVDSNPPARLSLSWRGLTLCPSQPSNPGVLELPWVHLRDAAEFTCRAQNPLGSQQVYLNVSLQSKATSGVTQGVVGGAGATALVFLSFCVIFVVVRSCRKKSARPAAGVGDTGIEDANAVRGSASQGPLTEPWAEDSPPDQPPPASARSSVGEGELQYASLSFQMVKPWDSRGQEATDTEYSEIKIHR

Regarding `Cc1noc(Cl)c1CCC(=O)N1CCCCC1Cn1cccn1` (stereo not drawn), the Percent Effect in experiment [1] was -5.73%; in experiment [2], 5.26%; in [3] it was 1.98%; in experiment [4], -0.589%; in experiment [5], 1.85%; in experiment [6] it was -2.37%. The Percent Effect was 9.3% in [7]; -6.24% in [8]; 3.19% in [9]; 5.2% in experiment [10]; -7.11% in [11].
As for `Cc1nc(C)c(CC(=O)Nc2nnc(C)s2)c(=O)[nH]1`, the Percent Effect in experiment [1] is -0.0632%; in experiment [2], -13.2%; in experiment [3], -1.32%; in experiment [4], 2.92%; in experiment [5], 2.82%; in experiment [6], 1.15%. Moreover, the Percent Effect in experiment [7] is 7.85%; in experiment [8], 0.477%; in experiment [9], 4.41%; in [10], 21.9%; in [11], -10.9%.
In the case of `Cc1nc(C2CCCN(C(=O)c3cccc4c3OCO4)C2)no1` (stereo not drawn), the Percent Effect in experiment [1] is -0.923%; in experiment [2], 11.4%; in experiment [3] it was 6.75%; in experiment [4], 0.303%; in experiment [5], -5.03%; in experiment [6], -3.23%. The Percent Effect in experiment [7] was 19.9%; in experiment [8], 3.42%; in [9] it was 4.17%; in [10], 10.1%; in experiment [11], -23.7%.
Consider `COCC(=O)N1CC[C@@H]2CN(Cc3cccc(Cl)c3)S(=O)(=O)[C@@H]2CC1`, for which the Percent Effect in [1] was -3.3%; in experiment [2] it was 10.7%; in experiment [3] it was -2.58%; in experiment [4], -5.34%; in experiment [5], -6.18%; in [6], -55%. The Percent Effect in [7] is 9.74%; in [8] it was 5.42%; in experiment [9], -3.12%; in experiment [10], 12.5%; in experiment [11], -5.91%.
As for `Nc1nc(CN2CCCC(Cn3cncn3)C2)nc2ccccc12` (stereo not drawn), the Percent Effect in [1] was 1.55%; in experiment [2], -2.7%; in experiment [3], -3.95%; in [4], 9.62%; in experiment [5], 3.06%; in experiment [6] it was -2.03%. Further, the Percent Effect in [7] was -5.92%; in experiment [8], 3.26%; in experiment [9] it was 4.95%; in experiment [10], 6.1%; in experiment [11], 1.99%.
For `CN(Cc1cnn(C)c1)C(=O)c1ccc(=O)n(C)n1`, the Percent Effect in [1] was -3.21%; in [2], 7.89%; in [3], 2.81%; in experiment [4], -2.3%; in experiment [5], 5.16%; in experiment [6] it was -5.92%. Besides, the Percent Effect was 12.9% in [7]; 9.62% in [8]; 6.38% in [9]; 10.4% in experiment [10]; -4.41% in experiment [11].
`O=C1CN(Cc2nnc(-c3ccc(Br)o3)o2)CCN1`: the Percent Effect was -0.248% in experiment [1]; 4.17% in experiment [2]; -1.21% in [3]; -1.55% in experiment [4]; 0.486% in experiment [5]; 1.32% in experiment [6]. For the same compound, the Percent Effect was 21.2% in experiment [7]; -4.7% in experiment [8]; 7.37% in experiment [9]; 0% in experiment [10]; -3.99% in experiment [11].
On to `Fc1cccc(Oc2ccc(CNCC3CNc4ccnn4C3)cn2)c1` (stereo not drawn), for which the Percent Effect in experiment [1] is -2.95%; in [2], 13%; in [3] it was -2.17%; in experiment [4], 5.01%; in experiment [5], 10.5%; in experiment [6], 2.85%. Besides, the Percent Effect is 8.28% in experiment [7]; 8.31% in [8]; 37.9% in [9]; 43.9% in experiment [10]; -12.1% in experiment [11].
